Rows were chosen to be rich in hits. Some 1.4% of all compounds tested hit in one or more screens of this group.
Vaccinia Venus: inhibitors of vaccinia virus (Venus reporter). Potency, µM (doses to about 36.5 µM), for inactives: at the top dose activity change, negative = inhibition, most hits filed as inhibitors. hit rate 0.46% among 330,000. Vaccinia virus Venus reporter expression, fluorescence; calls by dose curve; tested in A549 cells; note: % is set by controls: 0 for no effect and ±100 for the full control effect; nearly all actives have a fitted effect of over 30% in size
VACV mCherry inh: inhibitors of vaccinia virus infection (mCherry reporter signal) | hit rate 0.63% among 310,000 | Vaccinia virus mCherry reporter infection, fluorescence | Potency, µM (top dose mostly 36.5 µM), without a hit: at the top dose activity change, negative = inhibition, hits mostly inhibitors; calls by dose curve; tested in A549 cells; note: % is set by controls: 0 for no effect and ±100 for the full control effect; nearly all actives have a fitted effect of over 35% in size
AmpC no deterg: AmpC beta-lactamase inhibition without detergent; AmpC nitrocefin hydrolysis, absorbance 480 nm, 0.0001% Triton; Potency, µM (doses to about 57.1 µM), inactives show top-dose activity change, negative = inhibition, most hits filed as inhibitors; hit rate 0.52% among 330,000;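 note: plate controls were no compound for no effect and no enzyme for full effect; nearly all actives have a fitted effect of over 20% in size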
Target sequence (P00811 whole entry, looked up): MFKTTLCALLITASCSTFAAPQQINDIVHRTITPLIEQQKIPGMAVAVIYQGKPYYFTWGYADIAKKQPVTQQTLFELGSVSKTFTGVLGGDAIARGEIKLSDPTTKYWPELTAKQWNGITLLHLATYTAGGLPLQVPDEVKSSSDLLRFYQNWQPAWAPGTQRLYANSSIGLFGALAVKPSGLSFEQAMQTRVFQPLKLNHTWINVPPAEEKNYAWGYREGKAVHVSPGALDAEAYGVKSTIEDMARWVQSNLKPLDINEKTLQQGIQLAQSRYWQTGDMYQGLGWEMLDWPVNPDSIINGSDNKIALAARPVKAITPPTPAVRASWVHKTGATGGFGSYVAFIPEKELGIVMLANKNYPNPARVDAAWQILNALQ
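20 mM phosphate pH 7.0 + 0.01% (detergent screen) or 0.0001% Triton X-100; 5.3 nM AmpC reagent; cpd preinc 15 min RT; nitrocefin (800 uM stock) to start; A480 q20 s × 4 min; Activity was normalised to no-enzyme and no-compound control wells.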
AmpC inh detg: AmpC beta-lactamase inhibition with detergent present | P00811 | AmpC hydrolysis of nitrocefin, absorbance 480 nm, 0.01% Triton | Potency, µM (top dose mostly 114 µM), without a hit: at the top dose activity change, negative = inhibition, usual class: inhibitors | hit rate 0.041% among 370,000 | AID 485294;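 note: 0% = no-compound wells and -100% = no-enzyme wells; nearly all actives have a fitted effect of over 25% in size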
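AmpC (5.3 nM in the dispensed reagent) in 20 mM phosphate pH 7.0 with 0.01% (detergent screen) or 0.0001% Triton X-100 was preincubated with compounds for 15 min at room temperature. Nitrocefin was then added from an 800 uM solution, and hydrolysis was followed at 480 nm.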
SARS PLP yeast: blocks SARS-CoV papain-like protease in a yeast assay. Potency, µM (titrated, usually from 32.9 µM), for the others: at the highest dose activity, positive = growth rescue, actives largely listed as activators. S. cerevisiae expressing SARS-CoV PLpro, growth rescue. hit rate 0.19% among 330,000. AID 485353; calls by dose curve; note: 0% is about no effect; nearly all actives have a fitted effect of over 55% in size
AMA1 RON2 block: inhibitors of Plasmodium falciparum AMA1-RON2 interaction; AID 720542; AlphaScreen AMA1-biotinylated RON2 peptide binding; hit rate 0.2% among 360,000; Potency, µM (titrated, usually from 58.2 µM), inactives show at the top dose activity change, negative = inhibition, most hits filed as inhibitors;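 note: 0% = vehicle wells and -100% = peptide control; nearly all actives have a fitted effect of over 45% in size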
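AMA1 (3D7) with his tag at 25 nM final met compounds first, then biotinylated RON2 peptide at 25 nM; detection used donor plus acceptor beads, 10 µg/mL apiece, read by AlphaScreen after 30 min at room temperature.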
* = called active by the depositor; i = inactive; ? = inconclusive; nt = no result shown; [ ] = another dose, or the depositor's remark. Unless noted, calls come from the whole dose curve; as a rule, active = well fitted curve in the direction sought with a large enough effect; inconclusive = small, poorly fitted or top-dose-only effect, or another doubt; inactive = no such curve, though single readings can be large; an effect the other way counts as inactive or inconclusive. Potency is the fitted concentration of half-maximal effect.

SMILES | Vaccinia Venus | VACV mCherry inh | AmpC no deterg | AmpC inh detg | SARS PLP yeast | AMA1 RON2 block
CC(=O)Nc1ccccc1-c1nc(CNC(=O)c2ccc(-c3ccccc3F)cc2)c(C)o1 | -22.0% | -23.5% | nt | nt | nt | nt
Cc1cc(C)n(-c2cccc(C(=O)NCC3Cc4cc(Cl)cc(-c5cnccn5)c4O3)c2)n1 (stereo not drawn) | -5.2% | -18.5% | nt | nt | nt | nt
CN1CCN(Cc2c(F)cccc2Cl)CC1 | nt | nt | -4.0% | -0.1% | 1.4% | 14.1µM*
NS(=O)(=O)c1ccc(NC(=O)CN2CCN(c3ccc(F)cc3)CC2)cc1 | -16.1% | -6.7% | nt | -8.0% | nt | nt
O=C(N/N=C/C1CC=CCC1)c1ccccc1O (stereo not drawn) | -20.7% | nt | -14.4% | ? | -3.7% | -6.7%
Cc1noc(/C=C/c2ccccc2F)c1S(=O)(=O)N1CCC(C(=O)N2CCOc3ccccc32)CC1 | 0.1%[7.34 µM] | -2.8%[7.34 µM] | nt | 1.0% | nt | nt
Clc1ccc2c(ccc[n+]2CCC2CCCCC2)c1 | -17.6% | 21.5% | nt | nt | nt | nt
CCOc1ccc(C(=O)N/N=C(\c2ccccc2)c2ccccn2)cc1 | ? | 11.2µM* | -16.3% | 1.4% | -38.4% | -4.3%
COc1ccc(CCn2c(SCC(=O)Nc3cc(C)on3)nc3ccsc3c2=O)cc1OC | nt | nt | 0.316µM* | -1.2% | -1.5% | -17.2%
Cc1ccc(S(=O)(=O)NC(CC(=O)N2CCC3(CC2)OCCO3)c2ccco2)cc1 (stereo not drawn) | -7.5% | nt | 19.5% | -5.4% | -0.4% | -4.1%
CC(=O)Nc1ccc(NC(=O)CN2C(=O)NC3(CCCCCCC3)C2=O)cc1 | -11.8% | -16.3% | -24.8% | nt | -16.3% | 17.1%
COCCNC(=S)Nc1ccc2nc(N3CCCC3)cc(C)c2c1 | -17.8% | -8.0% | 10µM* | -1.0% | 5.2% | 19.6%
O=C(CC1Sc2ccccc2NC1=O)NNc1ccc(Cl)cc1Cl (stereo not drawn) | ? | 4.47µM* | nt | nt | nt | 12.5%
CCc1ccc(C2CC(c3ccc(F)cc3)Nc3nc(N)nn32)cc1 (stereo not drawn) | -8.8% | -8.7% | 4.47µM* | 10.0% | 11.3% | 0.0%
COc1cc2nc(N3CCCN(C)CC3)nc(N(C)C)c2cc1OC | -20.5% | -25.9% | nt | nt | nt | nt
COc1cccc(Cn2c(NCc3cccnc3)nc3c2c(=O)n(C)c(=O)n3C)c1 | ? | 4.47µM* | 28.3% | ? | 5.5% | 24.7%
CCCc1ccc(C2C3=C(CC(C)(C)CC3=O)NC3=C2C(=O)c2ccccc23)cc1 (stereo not drawn) | ? | -25.6% | -53.0% | 8.5% | 1.6% | ?
COc1ccc(CCNc2ccc(C(CC(N)=O)NC(=O)Cc3cccc4ccccc34)cc2[N+](=O)[O-])cc1 (stereo not drawn) | 12.6µM* | ? | -6.9% | -0.7% | -1.5% | 5.5%
CCc1cc2ccccc2nc1SCC(=O)Nc1cc(OC)c(OC)cc1C(=O)O | -17.5% | -9.1% | 8.91µM* | 0.1% | 21.3% | 13.2%
Cc1cc(C(=O)NNC(=O)CCCOc2ccccc2)c(C)o1 | 4.3% | -13.8% | -18.3% | -16.9% | -0.2% | 72.6%
COc1ccc(CCN2C(=O)c3[nH]nc(-c4ccccc4O)c3C2c2ccccc2)cc1 (stereo not drawn) | -28.1% | -29.4% | nt | 13.9% | nt | nt
CCN1CCN(Cc2ccc(NC(=O)c3ccc(C)c(/C=C/c4cnc(Nc5cc(N6CCNCC6)nc(C)n5)cn4)c3)cc2C(F)(F)F)CC1 | 8.91µM* | ? | 118.3% | -0.5% | -3.3% | 5.2%
COc1ccc(CN2CCCC(n3cc(C(=O)N4CCCCC4)nn3)C2)cc1OC (stereo not drawn) | 4.7% | -8.2% | nt | nt | nt | nt
COc1cc(/C=N\NC(=O)c2ccc(Cn3nc([N+](=O)[O-])c(Cl)c3C)o2)ccc1O | 17.8µM* | nt | -17.6% | 1.2% | 6.6% | 3.1%
COc1cccc(/C=N/NC(=O)Cn2nc(C)c([N+](=O)[O-])c2C)c1O | ? | 11.2µM* | -30.0% | -1.1% | 15.5% | 60.8%
SMILES | Vaccinia Venus | VACV mCherry inh | AmpC no deterg | AmpC inh detg | SARS PLP yeast | AMA1 RON2 block
COc1ccc(-c2ccc3c(c2)S(=O)(=O)c2cccc(C(=O)NCc4ccccc4Cl)c2C3=O)cc1OC | -0.9% | i | -16.6% | -4.4% | 2.6% | -1.4%
Cc1c(NC(=S)N/N=C\c2ccccc2O)c(=O)n(-c2ccccc2)n1C | ? | 12.6µM* | -34.3% | ? | 3.0% | -19.1%
Cc1ncc2c(c1CNC(=O)c1ccc3c(c1)OCO3)CCN(C(=O)/C=C/c1ccc(Cl)cc1)C2 | 15.1% | -2.9% | nt | nt | nt | nt
Cc1cc(NC(=O)CSc2nc(CC(C)(C)C)nc3c2c(=O)n(C)c(=O)n3C)no1 | -8.0% | 8.5% | 39.8µM* | -12.6% | 6.3% | 3.3%
O=C(NCc1cc(C(F)(F)F)ccc1Cl)c1cccc2c1C(=O)c1ccc(N3CCCCC3)cc1S2(=O)=O | 1.7% | -6.9% | -13.0% | nt | -2.1% | 17.6%
Nc1ccc(N(CCO)CCO)cc1 | 10.0% | -1.4% | -12.9% | 6.3% | -0.1% | -23.0%
CC(=O)C[C@H]1c2cc(F)cc(F)c2S(=O)(=O)N1C1CCN(Cc2ccccc2)CC1 | -10.9% | -9.3% | nt | nt | nt | nt
C=C1C(=O)c2sccc2C(c2ccc(OC)c(OC)c2)C1COC(C)=O (stereo not drawn) | 7.08µM* | 5.01µM* | nt | nt | nt | 10.0%
Oc1ccc(N=Nc2c(O)ccc3ccccc23)cc1 | -25.9% | ? | -51.6% | ? | -25.8% | 16.8µM*
CCC[C@H](CN[C@@H](CNC)[C@H](C)CC)NCCc1cc(C(F)(F)F)cc(C(F)(F)F)c1 | 20µM* | ? | 144.9% | -18.9% | -9.1% | 93.8%
CCc1ccc(NC(=O)CC2C(=O)N(c3cccc(C)c3)C(=O)N2Cc2ccco2)cc1 (stereo not drawn) | -5.8% | -9.7% | nt | 24.3% | nt | nt
O=C(NCC(c1ccco1)N1CCc2ccccc21)C(=O)Nc1ccccc1 (stereo not drawn) | -13.2% | ? | 10µM* | ? | 5.1% | -5.8%
C[C@H]1O[C@@H](O[C@H]2[C@@H](O)C[C@H](O[C@H]3[C@@H](O)C[C@H](O[C@H]4CC[C@@]5(C)[C@H](CC[C@@H]6[C@@H]5CC[C@]5(C)[C@@H](C7=CC(=O)OC7)CC[C@]65O)C4)O[C@@H]3C)O[C@@H]2C)C[C@H](O)[C@@H]1O | 0.0891µM* | 7.08µM* | 128.8% | -4.2% | 3.0% | 0.0%
CN1CCN(C2=C(NS(=O)(=O)c3cccs3)C(=O)c3ccccc3C2=O)CC1 | 10µM* | 17.8µM* | -12.2% | 2.8% | -0.2% | -17.2%
CCn1c(O)c(/C=N/NC(=O)c2ccncc2)c(=O)[nH]c1=S | 16.8% | i | -30.8% | ? | 1.5% | -4.5%
Cc1cc2c(C(C)C)c(O)c(O)c(C=O)c2c(O)c1-c1c(C)cc2c(C(C)C)c(O)c(O)c(C=O)c2c1O | 3.98µM* | 4.47µM* | -48.2% | -7.5% | 10µM* | nt
COCCNC(=O)c1cc(-c2cccs2)on1 | -28.4% | -2.3% | 6.31µM* | ? | -3.8% | -2.2%
